41 compounds from PubChem BioAssay AID1347120 (National Center for Advancing Translational Sciences (NCATS), 2019) can be followed below.

In all, about 390,000 compounds went through this assay and about 930 (0.24%) were called active. A call without a number means that no potency is given here. Inconclusive results (about 5%) are left out. The sample holds actives, similar compounds and a random draw of the others, so the mix is not that of the screen. Calls come from the whole dose curve; as a rule, active = well fitted activation curve with a large enough effect; inconclusive = small, poorly fitted or top-dose-only effect; inactive = no such curve, though single readings can be large or run the other way.
Potency is the fitted concentration of half-maximal effect.

This assay is described as follows: qHTS for Suppressors of FUS Proteinopathy: Primary screen using FUS-linked yeast assay. Note: nearly all actives have a fitted effect of over 55% in size. To be noted: S. cerevisiae FUS-expressing, OD600, 24 h; Potency: growth rescue; series mostly up to 76.6 µM. From the text: Several widespread neurodegenerative diseases, including Alzheimer disease, Huntington disease, Frontotemporal Lobar Degeneration (FTLD) and Amyotrophic Lateral Sclerosis (ALS), share a common pathological feature, namely accumulation of specific protein aggregates in diseased tissue. These diseases which is associated with protein misfolding (proteinopathies) have become increasingly problematic as the population ages and life expectancies are extended. Most proteinopathies are currently incurable, a situation confounded by the fact that the basis of neurodegeneration is generally poorly understood. There exists urgent and significant need to find therapeutics that can inhibit the toxicity associated with protein aggregation. A novel approach to understand the underlying mechanisms of neurodegenerative diseases has recently emerged in which the disease conditions are modeled in the yeast (Saccharomyces cerevisiae), a tractable eukaryotic organism with conserved protein quality control mechanisms. Yeast offers quick and reliable genetic manipulations and can be easily tailored to high-throughput screening (HTS).
For this project, a yeast model of the FUS proteinopathies (a spectrum of neurodegenerative diseases that include ALS and a subtype of FTLD) was generated and employed. The cytoplasmic accumulation of the DNA/RNA-binding protein FUS (also known as TLS) is causative to both familial and sporadic forms of ALS and FTLD. This yeast model recapitulates neuronal pathology by showing severe cytotoxicity associated with cytoplasmic accumulation of FUS aggregates and a specific interaction between FUS and TDP-43, another ALS-associated protein. […] Specifically, the cellular accumulation of misfolded FUS that disrupts RNA homeostasis in both yeast and higher eukaryotes. This model was validated to be suitable for quantitative HTS (qHTS) use for finding genetic or chemical factors that restore growth. […] Identified compounds that inhibits FUS-yeast toxicity is flagged, re-acquired, and validated for further investigation and optimization.
NIH Chemical Genomics Center [NCGC]
NIH Molecular Libraries Probe Production Centers Network [MLPCN]
Assay Submitter (PI): Frank Shewmaker PhD, Uniformed Services University of the Health Sciences
Compound CP55940 was used as the positive control. Column 1 was treated with CP55940 titration from 92uM (final concentration, 1:2 dilution), while Column 2 was treated with top dose 92uM. Columns 3 and 4 were treated with DMSO only as negative control to assess background and noise signal.
Four hundred fifty microliter of cultured yeast (in 20mL rich medium) provided by Dr. Shewmaker lab was incubated at 30C at 99% humidity for 3hr. The culture was then spun down at 4000rpm for 5min and the cell pellet was resuspended in 2mL of Sdmin Media + ALU(330) + 2.5% Raffinose. One hundred microliter of the suspension was added to 900uL of water and OD of the solution was obtained. Twenty mL of responding medium (provided by Shewmaker lab) + 2.5% raffinose was added to ensure cell density of 0.1; the solution was incubated overnight. Working cell solution (FUS-yeast in Sdmi + Sdmi + 1X ALU + 2% galactose media) was prepared (final OD at 0.005) and 3uL was dispensed in a 1536-well Aurora high based clear bottom assay plates. Controls and library compounds (at various final concentrations from 40uM to 0.32uM) were added using a 1536-well pin array using the Kalypsys pin-tool. The plates were then incubated for 24hrs in a cell-culture incubator (30C; 99% humidity). Absorbance at 600nm was then read using the PerkinElmer ViewLux plate reader.
On the technique in general: In qHTS, concentration-response curves come from the screen itself.
Consider `COc1ccc(S(=O)(=O)Nc2cccc3c2O[C@H](CN(C)S(=O)(=O)c2ccc(OC)cc2)[C@@H](C)CN([C@H](C)CO)C3=O)cc1`, for which the Potency result was “inactive”.

As for `CCCCCN(C(=O)CCC(=O)OCC(=O)NCc1ccc(OC)cc1)c1c(N)n(CCCC)c(=O)[nH]c1=O`, the Potency result was “inactive”.

For `COCCNC(=O)c1cc(-c2cccc(Cl)c2)on1`, the Potency entry was “inactive”.

Regarding `COCCCNc1ccn2nc(-c3ccc(CC(C)C)cc3)cc2n1`, the Potency was 25.1 µM (active).

On to `Fc1ccc(-c2nc(Nc3cccc(Cl)c3)nc3c2COc2ccccc2-3)cc1`, for which the Potency result was “inactive”.

Take `COC(=O)c1ccc(NC(=O)CCc2c(C)nn(-c3ccc(N4CCCC4)nn3)c2C)cc1`: the Potency entry was “inactive”.

With `COC(=O)[C@]12C[C@H](CC(=O)NCc3cccc4ccccc34)C(=O)N(CCc3ccc(OC)c(OC)c3)C1=C[C@H](C1CCCC1)O[C@@H]2C`, the Potency is 12.6 µM (active).

`CCOc1cccc(NC(=O)CSc2ncc(-c3ccc(Cl)cc3)[nH]2)c1`: the Potency result was “inactive”.

As to `Cc1cc(NC(=O)C2CCC(CNS(=O)(=O)c3ccc(Br)s3)CC2)ccc1Br` (stereo unspecified), the Potency result is “inactive”.

`O=C(Nc1nc2c(s1)CCCC2)c1ccccc1F`: the Potency entry is “inactive”.

In the case of `Cc1ccc(Nc2cc(=O)n(C3CCCCC3)c(=O)[nH]2)cc1C`, the Potency result is “inactive”.

Consider `CCCCn1c(N)c(N(CCC(C)C)C(=O)COC(=O)c2ccc(CC)cc2)c(=O)[nH]c1=O`, for which the Potency entry is “inactive”.

Regarding `Cc1c(Cl)cccc1NC(=O)Cn1cc(C(=O)c2cccs2)c2ccccc21`, the Potency entry was “inactive”.

As for `CC1Cc2cc(S(=O)(=O)CCC(=O)Nc3ccc(F)c(Cl)c3)ccc2N1C(=O)C1CC1` (stereo unspecified), the Potency entry is “inactive”.

On to `CCCNC(=O)C1CCN(c2nc3ccc(C)cc3[nH]2)CC1`, for which the Potency result was “inactive”.

On to `CCc1cccc(NC(=O)c2cc(-c3ccccc3)n[nH]2)c1`, for which the Potency entry is “inactive”.

For the compound `CCN(CCCNC(=O)c1cc(Nc2ccc(OC)cc2)nc2ccccc12)c1cccc(C)c1`, the Potency result was “inactive”.

Turning to `CCOC(=O)N1CCC(NC(=O)c2cnn(-c3cccc(C)c3)c2C2CCN(C(=O)OC(C)(C)C)CC2)CC1`, the Potency result is “inactive”.

Turning to `Cc1ccc(C)c(Cn2c(CCCNC(=O)C3CCCCC3)nc3ccccc32)c1`, the Potency result was “inactive”.

In the case of `CCc1ccc(NC(=O)CCCc2nnc3n(CCCOC)c(=O)c4sccc4n23)cc1`, the Potency entry is “inactive”.

As to `COc1ccc(-c2cc(-c3nc(-c4cc(OC)c(OC)c(OC)c4)no3)[nH]n2)c(OC)c1`, the Potency result is “inactive”.

For `COc1ccc(CC(=O)NCCc2sc3nc(-c4ccc(OC)cc4)nn3c2C)cc1`, the Potency result is “inactive”.

On to `COc1ccc(-c2onc(C)c2C)cc1S(=O)(=O)NCCc1ccccc1`, for which the Potency result is “inactive”.

`O=C(C[C@H]1C/C=C\C[C@@H](NC(=O)OCC2c3ccccc3-c3ccccc32)C(=O)O[C@@H](c2ccccc2)CNC1=O)N[C@H](CO)Cc1ccccc1`: the Potency was 35.5 µM (active).

Turning to `CC(C)(C)OC(=O)C[C@@H]1C/C=C\C[C@@H](CC(=O)N(CCO)Cc2ccccc2)C(=O)N[C@H](Cc2ccccc2)COC1=O`, the Potency result is “inactive”.

On to `CC(=O)Nc1ccc(NC(=O)CCCc2nc(-c3ccc(C(C)(C)C)cc3)no2)cc1`, for which the Potency result is “inactive”.

On to `Cc1ccc(N2C(=O)C3N=NN(CC(=O)N4N=C(c5cccc6ccccc56)CC4c4ccccc4)C3C2=O)cc1` (stereo unspecified), for which the Potency is 14.1 µM (active).

For the compound `CN(C(=O)c1ccc2c(c1)N(Cc1cccc(Cl)c1)C(=O)c1ccccc1S2=O)C1CCCCC1` (stereo unspecified), the Potency entry is “inactive”.

Consider `O=C1CCC/C=C\C[C@@H](CC(=O)N(CCO)Cc2ccccc2)C(=O)NCCO1`, for which the Potency result was “inactive”.

With `Cc1nc(SCCOc2ccc(Cl)cc2)[nH]c(=O)c1Cc1ccccc1`, the Potency result is “inactive”.

For the compound `COc1ccccc1-c1cc(C(F)(F)F)nc(S(=O)(=O)CCCC(=O)Nc2ccc(F)cc2F)n1`, the Potency result is “inactive”.

Consider `Cc1ccc(CNC(=O)CCC(=O)N2Cc3ccccc3Oc3ncccc32)cc1`, for which the Potency result is “inactive”.

`Cc1cc(/C=N/NC(N)=O)c(C)n1C1CCCCC1`: the Potency was 22.4 µM (active).

As for `O=C(CNC(=O)Cc1ccccc1)NCC(=O)OCC(=O)c1ccccc1Cl`, the Potency entry is “inactive”.

Turning to `CCN(CC(=O)NC(=O)NCc1ccccc1)Cc1nc2ccccc2c(=O)[nH]1`, the Potency result was “inactive”.

In the case of `COc1cccc(NC(=O)N2CCN(C(=O)c3nsc4ccccc34)CC2)c1`, the Potency result was “inactive”.

With `Cn1c(=O)[nH]c(=O)c2c1nc(CN(Cc1ccccc1)Cc1ccccc1)n2CCN1CCOCC1`, the Potency entry was “inactive”.

For the compound `CC1CCc2sc(C(=O)N/N=C/C3CCCCC3)cc2C1` (stereo unspecified), the Potency result was “inactive”.

As to `CCCCOc1ccc(CN2C(=O)C(=O)c3cc(Br)cc(C)c32)cc1OC`, the Potency entry is “inactive”.

Turning to `CC(C)CCn1c(CN(C)Cc2ccccc2)nc2c1c(=O)n(C)c(=O)n2C`, the Potency entry is “inactive”.

`CCC1CCCCN1Cc1c(O)ccc2c(=O)c(Oc3ccccc3Cl)c(C(F)(F)F)oc12` (stereo unspecified): the Potency entry is “inactive”.
